One molecule from ChEMBL document CHEMBL2218924, “A broad activity screen in support of a chemogenomic map for kinase signalling research and drug discovery” (Biochem J, 2013) can be followed below.

The target of experiment [1] is T1, Ephrin type-A receptor 3 (Homo sapiens) (UniProt P29320).
T1 sequence (whole entry): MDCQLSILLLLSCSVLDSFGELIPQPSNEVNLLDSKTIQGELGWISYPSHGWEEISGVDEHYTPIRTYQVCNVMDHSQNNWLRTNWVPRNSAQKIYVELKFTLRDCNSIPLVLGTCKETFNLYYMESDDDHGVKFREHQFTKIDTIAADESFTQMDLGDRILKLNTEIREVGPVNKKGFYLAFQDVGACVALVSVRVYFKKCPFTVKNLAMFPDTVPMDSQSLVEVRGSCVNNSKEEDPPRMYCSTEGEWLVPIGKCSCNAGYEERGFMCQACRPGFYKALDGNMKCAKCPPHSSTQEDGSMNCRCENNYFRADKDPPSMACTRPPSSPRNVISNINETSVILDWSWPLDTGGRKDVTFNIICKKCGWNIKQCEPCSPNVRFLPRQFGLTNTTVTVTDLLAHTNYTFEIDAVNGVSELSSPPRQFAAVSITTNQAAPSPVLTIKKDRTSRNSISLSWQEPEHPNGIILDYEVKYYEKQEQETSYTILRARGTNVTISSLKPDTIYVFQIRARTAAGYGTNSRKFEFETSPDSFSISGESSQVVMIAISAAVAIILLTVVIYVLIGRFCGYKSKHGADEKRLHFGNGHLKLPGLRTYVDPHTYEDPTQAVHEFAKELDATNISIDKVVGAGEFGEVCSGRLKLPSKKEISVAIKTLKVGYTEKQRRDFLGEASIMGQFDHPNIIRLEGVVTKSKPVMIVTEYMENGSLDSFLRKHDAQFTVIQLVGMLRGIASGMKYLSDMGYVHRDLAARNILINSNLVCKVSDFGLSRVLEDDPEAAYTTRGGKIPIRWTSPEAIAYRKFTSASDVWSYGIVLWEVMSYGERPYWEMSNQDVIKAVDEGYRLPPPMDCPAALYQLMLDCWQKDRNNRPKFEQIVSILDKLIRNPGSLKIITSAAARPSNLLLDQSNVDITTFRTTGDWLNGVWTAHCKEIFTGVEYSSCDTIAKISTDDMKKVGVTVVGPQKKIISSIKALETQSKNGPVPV
Particulars: at 10 µM.

For experiment [2], the target named is Ephrin type-A receptor 4 (Homo sapiens) (UniProt P54764). Particulars: at 1 µM.
The target is the same in experiment [3]. Particulars: at 10 µM.
Experiment [4] deals with Ephrin type-A receptor 5 (Homo sapiens) (UniProt P54756). Particulars: at 1 µM.
Experiment [5] has the same target. As to conditions: at 10 µM.
Experiment [6] addresses Ephrin type-A receptor 7 (Homo sapiens) (UniProt Q15375). As to conditions: at 1 µM.
The target is the same in experiment [7]. Particulars: at 10 µM.
Experiment [8] deals with T2, Ephrin type-A receptor 8 (Homo sapiens) (UniProt P29322).
T2 sequence (whole entry): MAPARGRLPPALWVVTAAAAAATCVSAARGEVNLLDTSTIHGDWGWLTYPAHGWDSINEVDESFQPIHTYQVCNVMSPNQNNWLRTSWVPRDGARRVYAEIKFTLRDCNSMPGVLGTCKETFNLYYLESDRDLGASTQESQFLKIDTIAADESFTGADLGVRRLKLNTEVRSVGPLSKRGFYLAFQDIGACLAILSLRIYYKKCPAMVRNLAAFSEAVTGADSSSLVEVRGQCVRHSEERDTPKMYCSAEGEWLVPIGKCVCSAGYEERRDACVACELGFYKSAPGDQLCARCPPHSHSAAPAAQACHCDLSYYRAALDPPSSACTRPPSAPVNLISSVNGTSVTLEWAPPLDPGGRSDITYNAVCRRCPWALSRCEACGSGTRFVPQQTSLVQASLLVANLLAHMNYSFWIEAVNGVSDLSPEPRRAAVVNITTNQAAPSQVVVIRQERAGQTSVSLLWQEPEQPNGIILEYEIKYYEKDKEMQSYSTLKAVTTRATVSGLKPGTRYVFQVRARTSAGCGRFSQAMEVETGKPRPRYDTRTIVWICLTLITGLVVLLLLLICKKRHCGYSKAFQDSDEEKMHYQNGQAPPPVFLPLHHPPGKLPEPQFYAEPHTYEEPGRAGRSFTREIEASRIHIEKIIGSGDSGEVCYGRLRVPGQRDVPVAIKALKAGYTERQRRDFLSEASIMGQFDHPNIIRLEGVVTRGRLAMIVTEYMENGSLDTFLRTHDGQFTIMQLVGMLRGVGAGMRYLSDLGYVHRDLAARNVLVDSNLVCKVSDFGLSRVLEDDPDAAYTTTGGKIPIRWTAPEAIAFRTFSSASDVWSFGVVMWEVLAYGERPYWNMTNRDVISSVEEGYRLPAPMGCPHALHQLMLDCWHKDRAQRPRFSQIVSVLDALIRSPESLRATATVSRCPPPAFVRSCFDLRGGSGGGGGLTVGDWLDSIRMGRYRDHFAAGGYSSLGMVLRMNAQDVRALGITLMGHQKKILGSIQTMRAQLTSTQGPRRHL
Particulars: at 1 µM.

The target in experiment [9] is T2, Ephrin type-A receptor 8 (Homo sapiens). Particulars: at 10 µM.
Experiment [10] concerns the target T3, Ephrin type-B receptor 1 (Homo sapiens) (UniProt P54762).
T3 sequence (whole entry): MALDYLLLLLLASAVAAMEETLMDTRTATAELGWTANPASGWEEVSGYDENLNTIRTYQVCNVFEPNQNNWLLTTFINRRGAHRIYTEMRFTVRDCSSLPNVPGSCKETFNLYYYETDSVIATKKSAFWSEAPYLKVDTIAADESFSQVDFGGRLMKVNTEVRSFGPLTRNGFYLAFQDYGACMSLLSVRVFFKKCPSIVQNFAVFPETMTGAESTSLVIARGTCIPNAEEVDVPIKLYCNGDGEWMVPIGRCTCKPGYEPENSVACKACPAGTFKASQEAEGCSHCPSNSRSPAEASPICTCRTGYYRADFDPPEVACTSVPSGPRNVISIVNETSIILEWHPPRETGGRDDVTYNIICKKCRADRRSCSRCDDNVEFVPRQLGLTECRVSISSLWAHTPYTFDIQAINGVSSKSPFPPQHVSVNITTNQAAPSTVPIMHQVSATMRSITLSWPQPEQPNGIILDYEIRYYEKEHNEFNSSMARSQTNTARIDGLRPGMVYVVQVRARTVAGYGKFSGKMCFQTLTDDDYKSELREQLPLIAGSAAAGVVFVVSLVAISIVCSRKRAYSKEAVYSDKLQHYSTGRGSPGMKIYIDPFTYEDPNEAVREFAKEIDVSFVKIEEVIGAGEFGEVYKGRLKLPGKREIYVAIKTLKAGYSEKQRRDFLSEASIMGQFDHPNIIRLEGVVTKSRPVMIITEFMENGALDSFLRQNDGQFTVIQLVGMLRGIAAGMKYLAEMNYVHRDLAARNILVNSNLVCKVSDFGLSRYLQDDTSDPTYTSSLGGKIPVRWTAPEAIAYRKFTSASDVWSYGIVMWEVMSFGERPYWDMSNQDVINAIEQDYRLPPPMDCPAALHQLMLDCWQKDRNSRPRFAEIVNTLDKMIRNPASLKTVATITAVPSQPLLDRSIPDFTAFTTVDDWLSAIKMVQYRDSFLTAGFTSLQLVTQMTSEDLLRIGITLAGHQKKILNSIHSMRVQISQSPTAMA
Particulars: at 1 µM.

Ephrin type-A receptor 5 (Homo sapiens), sequence (P54756 whole entry): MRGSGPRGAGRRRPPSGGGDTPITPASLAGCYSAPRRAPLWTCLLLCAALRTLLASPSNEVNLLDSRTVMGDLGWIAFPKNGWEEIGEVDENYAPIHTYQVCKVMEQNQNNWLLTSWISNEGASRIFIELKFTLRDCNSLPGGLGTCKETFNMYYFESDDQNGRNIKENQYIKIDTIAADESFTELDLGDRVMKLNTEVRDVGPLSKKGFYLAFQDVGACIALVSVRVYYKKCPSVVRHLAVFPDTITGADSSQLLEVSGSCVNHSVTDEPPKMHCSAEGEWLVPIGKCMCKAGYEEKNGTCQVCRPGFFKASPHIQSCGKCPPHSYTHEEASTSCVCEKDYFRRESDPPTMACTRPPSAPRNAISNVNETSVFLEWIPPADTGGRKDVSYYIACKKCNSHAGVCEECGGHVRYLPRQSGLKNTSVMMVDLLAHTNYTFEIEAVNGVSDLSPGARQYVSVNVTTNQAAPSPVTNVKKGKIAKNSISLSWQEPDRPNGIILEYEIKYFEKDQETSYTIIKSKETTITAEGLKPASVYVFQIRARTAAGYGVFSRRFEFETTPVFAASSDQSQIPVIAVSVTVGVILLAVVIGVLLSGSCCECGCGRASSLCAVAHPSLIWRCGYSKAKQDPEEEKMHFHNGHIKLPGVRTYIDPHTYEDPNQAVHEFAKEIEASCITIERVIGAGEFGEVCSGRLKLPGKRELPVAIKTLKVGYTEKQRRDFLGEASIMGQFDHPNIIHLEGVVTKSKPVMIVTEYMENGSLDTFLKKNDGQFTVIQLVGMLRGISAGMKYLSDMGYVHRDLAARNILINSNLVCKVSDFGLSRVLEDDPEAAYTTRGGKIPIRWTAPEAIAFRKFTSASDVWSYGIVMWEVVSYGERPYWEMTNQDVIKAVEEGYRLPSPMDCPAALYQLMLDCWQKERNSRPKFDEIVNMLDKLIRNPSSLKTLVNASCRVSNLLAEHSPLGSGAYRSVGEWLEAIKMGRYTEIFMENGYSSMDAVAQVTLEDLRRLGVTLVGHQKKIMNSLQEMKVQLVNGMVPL
Ephrin type-A receptor 4 (Homo sapiens), sequence (P54764 whole entry): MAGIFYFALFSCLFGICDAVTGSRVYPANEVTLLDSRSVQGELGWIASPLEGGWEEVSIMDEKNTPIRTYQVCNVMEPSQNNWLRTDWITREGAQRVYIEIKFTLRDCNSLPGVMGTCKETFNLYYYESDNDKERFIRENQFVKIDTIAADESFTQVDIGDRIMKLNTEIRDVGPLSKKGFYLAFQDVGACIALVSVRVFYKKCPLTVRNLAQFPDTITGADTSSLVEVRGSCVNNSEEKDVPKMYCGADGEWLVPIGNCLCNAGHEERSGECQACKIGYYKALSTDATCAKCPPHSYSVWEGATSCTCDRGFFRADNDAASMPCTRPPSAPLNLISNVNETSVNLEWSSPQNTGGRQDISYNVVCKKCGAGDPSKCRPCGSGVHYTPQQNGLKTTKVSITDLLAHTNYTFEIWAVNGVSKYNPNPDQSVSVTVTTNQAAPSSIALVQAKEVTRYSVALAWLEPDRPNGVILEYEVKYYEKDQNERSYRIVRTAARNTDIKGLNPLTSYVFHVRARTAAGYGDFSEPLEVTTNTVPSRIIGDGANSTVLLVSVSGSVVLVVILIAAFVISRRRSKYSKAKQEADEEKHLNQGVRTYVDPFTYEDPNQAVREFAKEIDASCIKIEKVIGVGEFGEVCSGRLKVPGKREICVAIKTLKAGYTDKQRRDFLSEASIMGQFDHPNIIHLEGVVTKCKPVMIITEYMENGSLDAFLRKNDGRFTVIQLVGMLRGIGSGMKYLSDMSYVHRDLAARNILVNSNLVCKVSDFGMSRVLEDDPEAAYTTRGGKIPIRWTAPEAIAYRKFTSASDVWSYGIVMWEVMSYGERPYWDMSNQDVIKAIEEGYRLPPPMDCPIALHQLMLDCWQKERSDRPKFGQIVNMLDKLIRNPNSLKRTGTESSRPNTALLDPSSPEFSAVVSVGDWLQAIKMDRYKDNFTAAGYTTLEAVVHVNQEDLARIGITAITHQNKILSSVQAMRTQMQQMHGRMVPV
Ephrin type-A receptor 7 (Homo sapiens), sequence (Q15375 28-998 limits assumed): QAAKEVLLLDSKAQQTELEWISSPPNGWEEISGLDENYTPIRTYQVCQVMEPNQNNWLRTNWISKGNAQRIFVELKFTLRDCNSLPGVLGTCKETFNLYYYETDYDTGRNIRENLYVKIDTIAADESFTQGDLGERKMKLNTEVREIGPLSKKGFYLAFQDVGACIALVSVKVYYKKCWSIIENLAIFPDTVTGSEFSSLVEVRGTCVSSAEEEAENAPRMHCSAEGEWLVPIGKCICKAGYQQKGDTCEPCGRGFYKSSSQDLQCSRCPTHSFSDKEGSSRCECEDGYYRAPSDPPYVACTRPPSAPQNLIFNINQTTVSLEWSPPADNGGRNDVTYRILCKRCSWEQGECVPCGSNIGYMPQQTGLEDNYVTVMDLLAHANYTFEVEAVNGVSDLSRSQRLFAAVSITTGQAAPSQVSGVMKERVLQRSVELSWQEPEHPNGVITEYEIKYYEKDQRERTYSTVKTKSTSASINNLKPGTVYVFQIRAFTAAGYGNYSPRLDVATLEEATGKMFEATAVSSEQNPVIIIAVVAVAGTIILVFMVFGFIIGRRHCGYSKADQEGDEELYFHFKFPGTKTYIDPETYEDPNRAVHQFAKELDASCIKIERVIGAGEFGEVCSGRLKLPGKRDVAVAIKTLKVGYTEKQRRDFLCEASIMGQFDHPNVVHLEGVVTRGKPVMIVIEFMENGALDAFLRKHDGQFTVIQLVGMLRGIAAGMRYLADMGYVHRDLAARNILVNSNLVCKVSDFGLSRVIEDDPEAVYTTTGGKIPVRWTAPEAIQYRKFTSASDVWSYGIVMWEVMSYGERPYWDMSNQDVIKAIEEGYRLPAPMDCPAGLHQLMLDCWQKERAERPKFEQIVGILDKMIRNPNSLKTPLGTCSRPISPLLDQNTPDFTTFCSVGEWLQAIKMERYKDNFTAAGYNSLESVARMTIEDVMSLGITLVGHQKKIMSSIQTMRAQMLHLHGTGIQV

One may read the residual activity as the signal under treatment as a percentage of the control signal. On to `O=c1cc(-c2cccc3c2Sc2ccccc2S3)oc(N2CCOCC2)c1`, for which the residual activity in experiment [1] amounted to 94%; in experiment [2], 106%; in [3] it was 104%; in experiment [4], 113%; in experiment [5] it was 88%; in [6], 97%. Also, the residual activity in experiment [7] is 98%; in experiment [8], 108%; in experiment [9], 111%; in experiment [10], 97%.
